Test results taken from PubChem BioAssay (NCATS).
Values without a mark were called inactive. Inconclusive results are not listed. Entries that show only a call come without a potency. Activity calls are given as the source filed them. Unless noted, calls come from the whole dose curve; as a rule, active = well fitted curve in the direction sought with a large enough effect; inconclusive = small, poorly fitted or top-dose-only effect, or another doubt; inactive = no such curve, though single readings can be large; an effect the other way counts as inactive or inconclusive.

Legend:
[1] = biological target: Rap guanine nucleotide exchange factor 4 (Homo sapiens) (UniProt Q8WZA2); assay: Confirmatory qHTS for antagonist of cAMP-regulated guanine nucleotide exchange factor 4 (EPAC2) (AID 1645885); note: nearly all actives have a fitted effect of over 25% in size; note: potency is the fitted concentration of half-maximal effect
Sequence of Rap guanine nucleotide exchange factor 4 (Homo sapiens) (Q8WZA2 whole entry, looked up): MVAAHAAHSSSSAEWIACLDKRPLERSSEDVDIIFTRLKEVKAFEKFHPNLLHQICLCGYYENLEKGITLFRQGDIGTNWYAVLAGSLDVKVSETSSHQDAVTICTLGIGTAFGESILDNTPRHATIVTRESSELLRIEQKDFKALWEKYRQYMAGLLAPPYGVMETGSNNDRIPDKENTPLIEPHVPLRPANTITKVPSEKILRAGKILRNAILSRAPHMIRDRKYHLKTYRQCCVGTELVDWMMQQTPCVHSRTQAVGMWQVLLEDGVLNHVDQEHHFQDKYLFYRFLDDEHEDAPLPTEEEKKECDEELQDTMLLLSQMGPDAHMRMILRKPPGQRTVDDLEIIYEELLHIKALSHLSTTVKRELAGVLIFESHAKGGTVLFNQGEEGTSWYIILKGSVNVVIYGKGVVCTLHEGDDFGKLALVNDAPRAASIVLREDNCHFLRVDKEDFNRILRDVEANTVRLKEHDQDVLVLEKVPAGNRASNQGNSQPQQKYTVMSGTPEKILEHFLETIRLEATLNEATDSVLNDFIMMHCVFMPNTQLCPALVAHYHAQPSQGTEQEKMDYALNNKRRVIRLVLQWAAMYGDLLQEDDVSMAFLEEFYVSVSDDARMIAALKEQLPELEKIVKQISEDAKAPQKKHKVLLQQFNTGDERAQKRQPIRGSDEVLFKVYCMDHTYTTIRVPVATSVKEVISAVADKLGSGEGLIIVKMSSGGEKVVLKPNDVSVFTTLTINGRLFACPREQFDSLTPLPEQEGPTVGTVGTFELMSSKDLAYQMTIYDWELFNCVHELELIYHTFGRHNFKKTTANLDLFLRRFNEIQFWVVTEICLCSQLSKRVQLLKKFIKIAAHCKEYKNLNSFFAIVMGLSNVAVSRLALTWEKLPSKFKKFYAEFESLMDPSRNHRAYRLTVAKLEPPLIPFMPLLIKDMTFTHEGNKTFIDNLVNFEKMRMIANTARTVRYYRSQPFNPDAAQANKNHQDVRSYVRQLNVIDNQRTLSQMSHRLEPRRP

[2] = biological target: Rap guanine nucleotide exchange factor 3 (Homo sapiens) (UniProt O95398); assay: Counterscreen qHTS for antagonist of cAMP-regulated guanine nucleotide exchange factor 3 (EPAC1) (AID 1645888);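 note: fluorescence loss as bound BODIPY-GDP is released from Rap1B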
Sequence of Rap guanine nucleotide exchange factor 3 (Homo sapiens) (O95398 whole entry, looked up): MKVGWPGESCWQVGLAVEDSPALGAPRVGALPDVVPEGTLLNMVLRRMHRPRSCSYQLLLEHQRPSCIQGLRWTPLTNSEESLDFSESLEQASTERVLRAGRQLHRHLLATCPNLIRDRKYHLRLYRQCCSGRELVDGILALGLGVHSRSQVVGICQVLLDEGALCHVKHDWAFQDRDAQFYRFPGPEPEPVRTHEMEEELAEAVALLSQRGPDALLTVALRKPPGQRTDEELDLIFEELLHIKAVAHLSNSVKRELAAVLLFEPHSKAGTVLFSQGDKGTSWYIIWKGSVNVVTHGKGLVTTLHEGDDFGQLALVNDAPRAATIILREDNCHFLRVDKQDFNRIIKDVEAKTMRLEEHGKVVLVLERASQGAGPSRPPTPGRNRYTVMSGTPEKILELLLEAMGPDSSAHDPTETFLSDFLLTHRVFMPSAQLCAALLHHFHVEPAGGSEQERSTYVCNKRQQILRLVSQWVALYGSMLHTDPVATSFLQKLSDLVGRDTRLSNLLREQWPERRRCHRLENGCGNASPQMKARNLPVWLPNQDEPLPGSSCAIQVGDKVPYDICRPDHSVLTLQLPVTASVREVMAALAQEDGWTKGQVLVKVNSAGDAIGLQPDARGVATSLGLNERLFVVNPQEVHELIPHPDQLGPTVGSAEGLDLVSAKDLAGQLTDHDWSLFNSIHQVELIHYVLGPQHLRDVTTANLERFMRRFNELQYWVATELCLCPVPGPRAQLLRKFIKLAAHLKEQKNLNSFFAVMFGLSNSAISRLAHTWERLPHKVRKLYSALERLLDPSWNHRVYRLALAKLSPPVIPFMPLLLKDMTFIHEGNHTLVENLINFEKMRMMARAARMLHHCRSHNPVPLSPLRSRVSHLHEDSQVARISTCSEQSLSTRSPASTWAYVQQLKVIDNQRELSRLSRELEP
Outline: (§1)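 Rap1B–BODIPY-GDP (250 nM) with 50 uM GDP; compounds pin-transferred to 9.74 nM–152 uM final (activator) or from 7.32 nM upwards (inhibitor). Fluorescence Ex/Em 480/540 nm read at 5 and 30 min, then after adding cAMP or buffer, at room temperature.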

[3] = biological target: Rap guanine nucleotide exchange factor 3 (Homo sapiens) (UniProt O95398); assay: Counterscreen qHTS for agonist of cAMP-regulated guanine nucleotide exchange factor 3 (EPAC1) (AID 1645889); note: nearly all actives have a fitted effect of over 40% in size
Outline: as §1

[4] = biological target: Tumor susceptibility gene 101 protein (Homo sapiens) (UniProt Q99816); assay: qHTS Assay for Iinhibitors of HIV-1 Budding by Blocking the Interaction of PTAP/TSG101: Hit Validation (AID 651600); note: potency is the fitted concentration of half-maximal effect; nearly all actives have a fitted effect of over 70% in size
Sequence of Tumor susceptibility gene 101 protein (Homo sapiens) (Q99816 whole entry, looked up, the tested form may be a part): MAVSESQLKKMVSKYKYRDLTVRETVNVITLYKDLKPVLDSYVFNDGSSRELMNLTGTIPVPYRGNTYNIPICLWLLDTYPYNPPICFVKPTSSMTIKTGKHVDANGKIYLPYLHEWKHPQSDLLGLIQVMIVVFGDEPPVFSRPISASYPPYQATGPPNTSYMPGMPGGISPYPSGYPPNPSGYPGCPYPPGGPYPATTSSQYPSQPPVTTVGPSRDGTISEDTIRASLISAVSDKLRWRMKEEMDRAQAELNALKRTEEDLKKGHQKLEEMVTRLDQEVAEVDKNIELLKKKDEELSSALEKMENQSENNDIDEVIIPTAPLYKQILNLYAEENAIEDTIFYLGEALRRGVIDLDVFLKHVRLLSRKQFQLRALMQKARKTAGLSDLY
Outline: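 FITC-PTAP peptide (50 nM final) binding to Tsg101 binding domain (10 uM final) was measured by polarization after 20 min at r.t. with compounds, in 10 mM HEPES pH 7.5 buffer with 0.15 M NaCl and 0.01% Tween 20.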

[5] = biological target: Rap guanine nucleotide exchange factor 4 (Homo sapiens) (UniProt Q8WZA2); assay: Confirmatory qHTS for agonist of cAMP-regulated guanine nucleotide exchange factor 4 (EPAC2) (AID 1645884);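 note: nucleotide exchange releases bodipy-GDP from Rap1 and this lowers its fluorescence; potency is the fitted concentration of half-maximal effect; nearly all actives have a fitted effect of over 65% in size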
[6] = biological target: DNA repair nuclease/redox regulator APEX1 (Homo sapiens) (UniProt P27695); assay: qHTS Validation Assay for Inhibitors of the Human Apurinic/apyrimidinic Endonuclease 1 (APE1) (AID 1705;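 note: TAMRA fluorescence gain over two minutes as APE1 cuts a quenched THF abasic duplex; series mostly up to about 57 µM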)
Sequence of DNA repair nuclease/redox regulator APEX1 (Homo sapiens) (P27695 whole entry, looked up): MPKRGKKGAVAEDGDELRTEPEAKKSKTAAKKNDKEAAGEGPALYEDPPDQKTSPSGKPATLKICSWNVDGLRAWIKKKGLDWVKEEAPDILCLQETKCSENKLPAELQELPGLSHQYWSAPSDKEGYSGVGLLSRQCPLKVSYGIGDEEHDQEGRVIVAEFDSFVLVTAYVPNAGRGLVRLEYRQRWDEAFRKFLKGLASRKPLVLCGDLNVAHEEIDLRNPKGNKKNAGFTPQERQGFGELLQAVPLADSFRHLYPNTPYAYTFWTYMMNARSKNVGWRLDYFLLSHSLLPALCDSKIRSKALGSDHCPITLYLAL
Outline: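 Activity read as rising fluorescence (598 nm emission, 525 nm excitation) from incision of a TAMRA/BHQ-2 duplex carrying a THF abasic site (50 nM). Compound and enzyme sat 15 min at RT before substrate start; signal change between first and third 60-s reads.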

[7] = Counterscreen for APE1 Inhibitors: Fluorescent Dye Displacement Validation Assay (AID 1707)
Outline: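 Thiazole Orange displacement from dsDNA: 250 nM ThO with 50 nM TAMRA-labelled abasic-site (tetrahydrofuran) duplex in 50 mM Tris-HCl pH7.5, 50mM NaCl, 2 mM MgCl2, 0.01% Tween-20. Loss of endpoint fluorescence (ex 480 nm, em 540 nm) flags DNA binders.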

[8] = biological target: Endonuclease 4 (Escherichia coli (strain K12)) (UniProt P0A6C1); assay: Counterscreen for APE1 Inhibitors: qHTS Validation Assay for Inhibitors of Endonuclease IV (AID 1708)
Outline: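 E. coli EndoIV at 2 nM final, preincubated 15 min at room temperature with compound, then 50 nM TAMRA/BHQ-2 THF abasic-site duplex added. Buffer: 50 mM Tris-HCl pH 7.5, 50 mM NaCl, 2 mM MgCl2, 1 mM DTT, 0.01% Tween-20. Kinetic fluorescence increase, third minus first read.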

[9] = qHTS for differential inhibitors of proliferation of Plasmodium falciparum line 7G8 (AID 1815);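 note: potency is the fitted concentration of half-maximal effect; parasite growth measured after three days of incubation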
[10] = qHTS for differential inhibitors of proliferation of Plasmodium falciparum line GB4 (AID 1816); settings: Potency: Plasmodium falciparum GB4 proliferation inhibition;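 note: potency is the fitted concentration of half-maximal effect; parasite growth measured after 72 h incubation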
[11] = qHTS for differential inhibitors of proliferation of Plasmodium falciparum line W2 (AID 1883); settings: Potency: Plasmodium falciparum W2 proliferation inhibition;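 note: potency is the fitted concentration of half-maximal effect; parasites grown with compound for 72 h before lysis and staining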
[12] = biological target: Ferritin light chain (Equus caballus) (UniProt P02791); assay: qHTS Validation Assay for Identification of Novel General Anesthetics (AID 2323); note: series mostly up to about 77 µM
Outline: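 Competitive displacement of the profluorescent anesthetic 1-AMA (50% saturated, PBS) from 10 uM apoferritin, 10 min, room temperature. Activity is normalized 380/535 nm fluorescence; concentration-response fitted with a four-parameter Hill equation.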

[13] = biological target: ATP-dependent DNA helicase Q1 (Homo sapiens) (UniProt P46063); assay: qHTS Validation Assay for Inhibitors of RecQ-Like Dna Helicase 1 (RECQ1) (AID 2353)
Outline: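 50 nM RECQ1T1 preincubated 15 min with compound in Tris pH 8.0 buffer with MgCl2, DTT, Tween-20 and 2.5 ug/ml poly(dI-dC); started with 200 nM TAMRA/BHQ-2 forked duplex and 2 mM ATP. Unwinding read as fluorescence (525/598 nm), two reads 2 h apart.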

[14] = Quantitative high throughput screen for delayed death inhibitors of the malarial parasite plastid, 48 hour incubation (AID 488752); note: nearly all actives have a fitted effect of over 65% in size
Outline: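 Erythrocytes infected with firefly luciferase-expressing P. falciparum (2% hematocrit, 0.1% parasitemia) cultured with compound for 48 h at 37 C, 5% CO2, in RPMI 1640/0.5% Albumax. Growth inhibition read as loss of luminescence.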

[15] = biological target: M-phase phosphoprotein 8 (Homo sapiens) (UniProt Q99549); assay: qHTS Validation Assay for Inhibitors for MPP8 Chromodomain Interactions with Methylated Histone Tails (AID 488949);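 note: AlphaScreen signal from MPP8 chromodomain bound to biotinylated H3K9me3 peptide; top concentration of the series differs between compounds; nearly all actives have a fitted effect of over 55% in size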
Outline: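 AlphaScreen proximity signal from streptavidin donor and Ni-chelate acceptor beads (10 ug/mL each) reported binding of MPP8 to trimethyl-K9 H3(1-18) peptide, both at 50 nM. The complex formed 30 min before a 30 min compound exposure at room temperature, in PBS pH 7.4.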

[16] = biological target: Transient receptor potential cation channel subfamily V member 1 (Homo sapiens) (UniProt Q8NER1); assay: HTS Assay for Compounds that Act as Enhancers of the Vanilloid Receptor 1 (AID 488979)
Sequence of Transient receptor potential cation channel subfamily V member 1 (Homo sapiens) (Q8NER1 whole entry, looked up): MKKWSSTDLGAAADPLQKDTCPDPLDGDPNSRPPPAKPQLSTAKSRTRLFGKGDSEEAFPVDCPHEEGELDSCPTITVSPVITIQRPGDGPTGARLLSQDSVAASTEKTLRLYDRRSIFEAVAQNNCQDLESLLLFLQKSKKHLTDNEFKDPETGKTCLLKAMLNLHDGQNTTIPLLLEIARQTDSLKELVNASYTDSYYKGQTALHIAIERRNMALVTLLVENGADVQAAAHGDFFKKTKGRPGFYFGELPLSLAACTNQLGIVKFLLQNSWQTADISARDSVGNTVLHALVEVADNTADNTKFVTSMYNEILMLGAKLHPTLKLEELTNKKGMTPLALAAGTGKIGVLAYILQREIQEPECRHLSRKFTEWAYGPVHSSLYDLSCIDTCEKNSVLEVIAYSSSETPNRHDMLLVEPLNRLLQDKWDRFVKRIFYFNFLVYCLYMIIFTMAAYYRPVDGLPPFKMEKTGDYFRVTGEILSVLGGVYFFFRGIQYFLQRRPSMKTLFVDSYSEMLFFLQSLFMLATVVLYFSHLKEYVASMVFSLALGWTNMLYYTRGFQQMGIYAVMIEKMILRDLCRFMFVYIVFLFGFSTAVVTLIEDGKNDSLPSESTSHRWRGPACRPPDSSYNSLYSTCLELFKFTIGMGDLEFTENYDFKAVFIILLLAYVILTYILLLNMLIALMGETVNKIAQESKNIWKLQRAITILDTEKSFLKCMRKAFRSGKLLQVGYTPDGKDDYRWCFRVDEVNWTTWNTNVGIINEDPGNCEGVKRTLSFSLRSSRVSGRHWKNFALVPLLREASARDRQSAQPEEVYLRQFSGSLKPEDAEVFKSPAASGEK
Outline: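 TRPV1 cells loaded with Fluo-8 calcium dye; compound added and Ca2+ signal (ex 480/em 520 nm) followed 3 min, then capsaicin at EC20 added and read 2 more min to detect enhancement.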

[17] = biological target: Thyrotropin receptor (Homo sapiens) (UniProt P16473); assay: qHTS Assay for Antagonists of the Thyroid Stimulating Hormone Receptor (AID 488980); note: series mostly up to about 58 µM
Sequence of Thyrotropin receptor (Homo sapiens) (P16473 whole entry, looked up): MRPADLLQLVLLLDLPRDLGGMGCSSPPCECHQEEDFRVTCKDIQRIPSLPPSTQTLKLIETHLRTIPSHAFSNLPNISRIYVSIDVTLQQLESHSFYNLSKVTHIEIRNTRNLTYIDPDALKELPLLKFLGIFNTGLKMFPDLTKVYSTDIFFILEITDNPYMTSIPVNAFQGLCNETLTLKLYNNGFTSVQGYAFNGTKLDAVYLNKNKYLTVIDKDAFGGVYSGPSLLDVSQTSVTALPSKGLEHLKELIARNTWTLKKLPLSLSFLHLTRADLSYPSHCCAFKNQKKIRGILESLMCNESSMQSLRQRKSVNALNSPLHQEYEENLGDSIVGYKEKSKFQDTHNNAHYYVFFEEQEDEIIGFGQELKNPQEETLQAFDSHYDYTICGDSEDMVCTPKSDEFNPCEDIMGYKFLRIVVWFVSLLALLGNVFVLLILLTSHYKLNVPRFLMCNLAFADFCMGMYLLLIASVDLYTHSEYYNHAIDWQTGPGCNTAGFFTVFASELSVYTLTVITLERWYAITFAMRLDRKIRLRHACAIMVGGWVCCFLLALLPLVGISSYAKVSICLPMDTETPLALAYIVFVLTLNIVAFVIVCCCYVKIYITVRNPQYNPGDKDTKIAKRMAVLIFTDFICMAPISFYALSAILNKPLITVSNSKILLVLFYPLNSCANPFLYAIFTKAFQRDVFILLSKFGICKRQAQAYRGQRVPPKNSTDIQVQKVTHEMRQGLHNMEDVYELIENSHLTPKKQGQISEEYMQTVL
Outline: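 Inhibition of cAMP raised by EC80 TSH (4 nM final) was read by HTRF, with lysate cAMP competing against cAMP-d2 for cryptate antibody after 30 min at room temperature. The cells were transfected HEK293 held in phosphodiesterase inhibitor RO 20-1724 at 70 uM.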

[18] = biological target: Thyrotropin-releasing hormone receptor (Homo sapiens) (UniProt P34981); assay: qHTS for Small Molecule Agonists and Allosteric Enhancers of Human TRH Receptor: Validation Screen for Agonists (AID 493127;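 active = calcium activation more than 3 SD above the typical response in the agonist read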); settings: TRH receptor agonist cell assay; at 2 µM; active compounds read high
Sequence of Thyrotropin-releasing hormone receptor (Homo sapiens) (P34981 whole entry, looked up): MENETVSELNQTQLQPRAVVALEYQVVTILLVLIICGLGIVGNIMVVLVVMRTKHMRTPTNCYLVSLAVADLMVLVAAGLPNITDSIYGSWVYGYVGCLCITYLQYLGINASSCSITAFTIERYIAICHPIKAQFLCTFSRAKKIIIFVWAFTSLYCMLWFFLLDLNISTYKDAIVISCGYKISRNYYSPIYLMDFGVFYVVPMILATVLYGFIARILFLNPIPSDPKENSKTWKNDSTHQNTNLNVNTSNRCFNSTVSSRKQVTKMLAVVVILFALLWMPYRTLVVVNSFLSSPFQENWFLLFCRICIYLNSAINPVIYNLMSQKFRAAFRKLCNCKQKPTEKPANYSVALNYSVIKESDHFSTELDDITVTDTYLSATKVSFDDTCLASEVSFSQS
Outline: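 TRHR cells loaded with fluo-8 calcium dye; FDSS kinetic fluorescence (Ex 480/Em 530) read at 1 s/cycle after 23 nL compound addition. Agonist-mode calcium response recorded before the 10 nM TRH (EC20) addition.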

[19] = biological target: Galactokinase (Homo sapiens) (UniProt P51570); assay: qHTS Validation Assay for Inhibitors of Human Galactokinase (GALK) (AID 493189)
Sequence of Galactokinase (Homo sapiens) (P51570 whole entry, looked up): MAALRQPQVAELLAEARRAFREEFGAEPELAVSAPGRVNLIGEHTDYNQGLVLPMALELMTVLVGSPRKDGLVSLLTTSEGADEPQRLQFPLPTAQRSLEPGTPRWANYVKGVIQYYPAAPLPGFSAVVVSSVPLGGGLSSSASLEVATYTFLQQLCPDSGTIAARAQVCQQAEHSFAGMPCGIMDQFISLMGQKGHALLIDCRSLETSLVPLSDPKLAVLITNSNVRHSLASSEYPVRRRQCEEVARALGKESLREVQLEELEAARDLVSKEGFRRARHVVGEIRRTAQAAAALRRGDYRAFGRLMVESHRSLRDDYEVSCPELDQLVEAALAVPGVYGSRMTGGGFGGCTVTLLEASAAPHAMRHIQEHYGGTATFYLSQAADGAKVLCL
Outline: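 Inhibition was measured as remaining ATP, detected by luciferase luminescence after a 1 h room-temperature reaction. Final conditions: 5 nM GALK, 100 uM galactose, 35 uM ATP, pH 8.0 HEPES buffer.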

[20] = Validation screen for small molecules that induce DNA re-replication in SW480 colon adenocarcinoma cells (AID 504364)
Outline: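 SW480 cells (250/well) exposed 48 h at 37 C, 5% CO2, then Hoechst-stained 40 min. Nuclear DNA content imaged by fluorescence scanning (405 nm excitation, 500-530 nm emission); re-replication scored as increased nuclei with elevated intensity.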

CC1CCCN(C(=O)c2ccc(-c3ccccc3Cl)o2)C1 (stereo not drawn)
Potency [1]: inactive | Potency [2]: inactive

Cc1ccnc(NCc2cccc3ccccc23)c1
Potency [1]: inactive | Potency [2]: inactive | Potency [3]: inactive

Cc1cc(/C=C2\SC(=S)N(Cc3ccco3)C2=O)c(C)n1-c1cccnc1
Potency [4]: 25.9 µM (active) | Potency [1]: 84.9 µM (active) | Potency [2]: inactive

O=c1oc2c(O)cccc2cc1-c1nc2ccccc2[nH]1
Potency [1]: inactive | activity change, negative = inhibition [2]: -8.32% [at 30.8 µM]

O=C(c1cc(Cl)ccc1Cl)N1CCc2ccccc21
Potency [1]: 33.8 µM (active) | Potency [2]: inactive

O=C(N/N=C/c1ccc(OC(=O)c2ccccc2Cl)cc1)c1cc(O)cc(O)c1
Potency [1]: inactive | Potency [2]: inactive

Cc1cc(C(=O)CCC(=O)N2CCN(S(=O)(=O)c3ccccc3)CC2)c(C)s1
Potency [5]: 112 µM (active) | Potency [3]: inactive

COc1ccc2sc(N(Cc3cccnc3)C(=O)c3ccco3)nc2c1
Potency [1]: inactive

Nc1ccc(CSc2ccc(Cl)cc2)c(Cl)c1
Potency [1]: 21.3 µM (active) | Potency [2]: inactive

Cn1cc(-c2cnc3c(NC=O)cc(-c4cccc(C(F)(F)F)c4)cn23)cn1
Potency [1]: inactive | Potency [2]: inactive

O=C(OCCN1C(=O)c2cccc3c(N4CCOCC4)ccc(c23)C1=O)c1ccc(Cl)cc1Cl
Potency [4]: 4.61 µM (active) | Potency [1]: inactive | activity change, negative = inhibition [2]: 68.2% [at 30.8 µM]

CC(NC1=CC(=O)c2cccnc2C1=O)C(O)c1ccccc1 (stereo not drawn)
Potency [1]: inactive | Potency [2]: inactive

Oc1ccc(Cl)cc1CNc1cccc2cccnc12
Potency [1]: inactive | Potency [2]: inactive

CC(=O)SC1CC2=CC(=O)CC[C@]2(C)C2CC[C@@]3(C)[C@@H](CC[C@@]34CCC(=O)O4)C12 (stereo partly drawn)
Potency [6]: inactive | outcome [7]: inactive | Potency [8]: inactive | Potency [9]: 11.2 µM (active) | Potency [10]: 7.94 µM (active) | Potency [11]: 7.08 µM (active) | outcome [12]: inactive | outcome [13]: inactive | Potency [14]: inactive | Potency [15]: inactive | outcome [16]: inactive | outcome [17]: inactive | activation [18]: 1.19% | outcome [19]: inactive | Potency [20]: inactive
